Data as given in article PMC7862700, “An all-to-all approach to the identification of sequence-specific readers for epigenetic DNA modifications on cytosine”.

Columns and labels:
Assay in all cases: DAPPL (digital affinity profiling via proximity ligation, sequencing); 10 mM Tris-HCl pH 7.5, 50 mM NaCl, 1 mM DTT, 4% glycerol, room temperature, 30 min; GST-TFs on glutathione beads, 16-mer random dsDNA library, 0.1% formaldehyde crosslink after washing; high values mean tight binding
FEV = molecular target: T1, FEV (Homo sapiens, UniProt Q99581 1-238); conditions: protein: recombinant; tags: N-terminal GST; dsDNA, one strand shown
T1 sequence: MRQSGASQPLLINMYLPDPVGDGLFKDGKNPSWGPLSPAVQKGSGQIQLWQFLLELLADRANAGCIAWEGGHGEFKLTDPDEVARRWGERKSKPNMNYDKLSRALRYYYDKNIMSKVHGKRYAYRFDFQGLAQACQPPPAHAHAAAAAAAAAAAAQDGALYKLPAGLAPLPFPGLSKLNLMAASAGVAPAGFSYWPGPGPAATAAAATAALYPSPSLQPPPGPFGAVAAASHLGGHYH
Summary of the method: (§1)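 GST fusions of human transcription factors were expressed in yeast and captured with glutathione beads. Once given DNA barcodes and pooled alongside a tag-only sample, they were incubated for 30 min at room temperature with 200 nmole of a random double-stranded 16-mer DNA library in Tris/NaCl/DTT/glycerol buffer, then washed, crosslinked (0.1% formaldehyde), proximity-ligated, PCR-amplified and sequenced on an Illumina NextSeq500. The binding signal of each hexamer is its read frequency for a factor divided by its frequency for the tag-only sample.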

ETV5 = ETV5 (Homo sapiens, UniProt P41161 1-510); conditions: protein: recombinant; tags: N-terminal GST; dsDNA, one strand shown
Summary of the method: as §1

HSF1 = HSF1 (Homo sapiens, UniProt Q00613 1-529); conditions: protein: recombinant; tags: N-terminal GST; chain copies: 3; dsDNA, one strand shown
Summary of the method: as §1

SPIC = molecular target: T2, SPIC (Homo sapiens, UniProt Q8N5J4 1-248); conditions: protein: recombinant; tags: N-terminal GST; dsDNA, one strand shown
T2 sequence: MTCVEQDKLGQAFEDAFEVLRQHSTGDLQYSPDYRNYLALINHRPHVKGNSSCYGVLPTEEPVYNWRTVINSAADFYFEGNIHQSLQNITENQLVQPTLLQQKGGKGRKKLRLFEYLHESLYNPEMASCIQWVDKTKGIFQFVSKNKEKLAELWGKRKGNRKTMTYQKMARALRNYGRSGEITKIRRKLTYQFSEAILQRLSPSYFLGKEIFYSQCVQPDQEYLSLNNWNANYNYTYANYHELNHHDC
Summary of the method: as §1

ELF4 = ELF4 (Homo sapiens, UniProt Q99607 1-663); conditions: protein: recombinant; tags: N-terminal GST; dsDNA, one strand shown
Summary of the method: as §1

ELK4 = molecular target: T3, ELK4 (Homo sapiens, UniProt P28324-2 1-405); conditions: protein: recombinant; tags: N-terminal GST; dsDNA, one strand shown
T3 sequence: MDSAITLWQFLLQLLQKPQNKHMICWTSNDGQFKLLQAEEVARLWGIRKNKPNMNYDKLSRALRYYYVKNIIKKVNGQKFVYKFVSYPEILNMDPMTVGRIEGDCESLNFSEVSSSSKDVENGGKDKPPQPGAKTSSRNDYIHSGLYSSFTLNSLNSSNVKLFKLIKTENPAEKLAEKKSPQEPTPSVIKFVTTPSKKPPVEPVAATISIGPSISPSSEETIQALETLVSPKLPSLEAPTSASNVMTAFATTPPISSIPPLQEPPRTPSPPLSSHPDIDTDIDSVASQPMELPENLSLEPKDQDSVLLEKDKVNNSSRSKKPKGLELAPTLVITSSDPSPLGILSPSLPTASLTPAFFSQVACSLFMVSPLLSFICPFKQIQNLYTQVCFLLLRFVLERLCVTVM
Summary of the method: as §1

ETV2 = molecular target: T4, ETV2 (Homo sapiens, UniProt O00321 1-342); conditions: protein: recombinant; tags: N-terminal GST; dsDNA, one strand shown
T4 sequence: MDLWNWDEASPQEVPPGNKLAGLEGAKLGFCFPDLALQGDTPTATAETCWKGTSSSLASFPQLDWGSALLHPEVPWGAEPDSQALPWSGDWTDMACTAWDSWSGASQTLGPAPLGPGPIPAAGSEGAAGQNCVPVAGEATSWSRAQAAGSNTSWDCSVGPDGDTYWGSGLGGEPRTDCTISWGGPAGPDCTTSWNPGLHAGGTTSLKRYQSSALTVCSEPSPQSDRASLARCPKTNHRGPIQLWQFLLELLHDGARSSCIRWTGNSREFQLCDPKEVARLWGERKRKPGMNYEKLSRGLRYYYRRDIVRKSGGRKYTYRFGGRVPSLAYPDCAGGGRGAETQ
Summary of the method: as §1

ELF3 = molecular target: T5, ELF3 (Homo sapiens, UniProt P78545 1-371); conditions: protein: recombinant; tags: N-terminal GST; dsDNA, one strand shown
T5 sequence: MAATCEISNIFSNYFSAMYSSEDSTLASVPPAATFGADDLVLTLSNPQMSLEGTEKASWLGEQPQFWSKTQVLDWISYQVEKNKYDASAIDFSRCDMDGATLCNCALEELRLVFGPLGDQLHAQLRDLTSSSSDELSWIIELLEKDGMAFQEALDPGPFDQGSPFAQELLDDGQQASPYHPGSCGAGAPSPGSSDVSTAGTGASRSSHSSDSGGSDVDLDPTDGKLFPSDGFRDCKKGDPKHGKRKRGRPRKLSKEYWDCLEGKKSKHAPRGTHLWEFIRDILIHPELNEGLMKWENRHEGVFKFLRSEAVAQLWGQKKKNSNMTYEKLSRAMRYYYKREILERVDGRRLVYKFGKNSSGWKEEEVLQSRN
Summary of the method: as §1

CRX = CRX (Homo sapiens, UniProt O43186 1-299); conditions: protein: recombinant; tags: N-terminal GST; dsDNA, one strand shown
Summary of the method: as §1

ETV1 = ETV1 (Homo sapiens, UniProt P50549 1-477); conditions: protein: recombinant; tags: N-terminal GST; dsDNA, one strand shown
Summary of the method: as §1

Chain of ELF4 (Q99607 whole entry): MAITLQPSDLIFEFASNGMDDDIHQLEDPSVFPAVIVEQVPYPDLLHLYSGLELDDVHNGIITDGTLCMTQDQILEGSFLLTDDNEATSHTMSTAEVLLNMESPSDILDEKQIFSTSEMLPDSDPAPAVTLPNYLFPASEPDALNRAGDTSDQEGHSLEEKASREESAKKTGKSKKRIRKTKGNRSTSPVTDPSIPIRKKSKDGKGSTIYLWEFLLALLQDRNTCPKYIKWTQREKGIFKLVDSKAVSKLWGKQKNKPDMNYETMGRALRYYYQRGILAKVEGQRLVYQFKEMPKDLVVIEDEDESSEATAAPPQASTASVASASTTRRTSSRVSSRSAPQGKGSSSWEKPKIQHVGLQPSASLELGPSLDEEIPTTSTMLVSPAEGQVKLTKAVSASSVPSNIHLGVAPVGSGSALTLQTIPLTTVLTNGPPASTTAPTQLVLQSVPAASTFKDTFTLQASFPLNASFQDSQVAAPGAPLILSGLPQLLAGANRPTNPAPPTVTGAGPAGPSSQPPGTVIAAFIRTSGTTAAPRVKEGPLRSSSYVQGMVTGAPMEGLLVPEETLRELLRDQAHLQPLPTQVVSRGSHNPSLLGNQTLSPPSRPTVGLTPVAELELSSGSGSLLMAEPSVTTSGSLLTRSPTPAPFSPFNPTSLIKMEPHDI
Chain of CRX (O43186 whole entry): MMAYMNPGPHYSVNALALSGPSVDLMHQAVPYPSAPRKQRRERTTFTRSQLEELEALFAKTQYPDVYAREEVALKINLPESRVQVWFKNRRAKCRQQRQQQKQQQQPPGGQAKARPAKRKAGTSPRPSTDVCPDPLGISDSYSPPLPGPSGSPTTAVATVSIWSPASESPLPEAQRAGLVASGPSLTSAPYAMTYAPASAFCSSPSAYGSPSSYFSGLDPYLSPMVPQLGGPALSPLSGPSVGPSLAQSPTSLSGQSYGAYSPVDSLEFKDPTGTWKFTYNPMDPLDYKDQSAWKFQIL
Chain of ETV5 (P41161 whole entry): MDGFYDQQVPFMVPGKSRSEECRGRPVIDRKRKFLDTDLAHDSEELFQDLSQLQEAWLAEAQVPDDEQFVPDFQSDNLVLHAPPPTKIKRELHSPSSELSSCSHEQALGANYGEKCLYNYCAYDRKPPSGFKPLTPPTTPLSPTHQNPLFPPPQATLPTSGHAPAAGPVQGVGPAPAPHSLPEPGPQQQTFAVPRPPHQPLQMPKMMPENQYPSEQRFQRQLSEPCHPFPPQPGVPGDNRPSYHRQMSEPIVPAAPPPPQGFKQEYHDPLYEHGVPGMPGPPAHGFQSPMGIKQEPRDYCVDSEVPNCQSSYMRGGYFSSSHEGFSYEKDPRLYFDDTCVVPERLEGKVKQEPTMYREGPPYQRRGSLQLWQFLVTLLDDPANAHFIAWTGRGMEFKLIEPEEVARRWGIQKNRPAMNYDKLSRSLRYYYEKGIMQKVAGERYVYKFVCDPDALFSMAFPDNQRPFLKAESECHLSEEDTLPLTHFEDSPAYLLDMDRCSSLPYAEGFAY
Chain of ETV1 (P50549 whole entry): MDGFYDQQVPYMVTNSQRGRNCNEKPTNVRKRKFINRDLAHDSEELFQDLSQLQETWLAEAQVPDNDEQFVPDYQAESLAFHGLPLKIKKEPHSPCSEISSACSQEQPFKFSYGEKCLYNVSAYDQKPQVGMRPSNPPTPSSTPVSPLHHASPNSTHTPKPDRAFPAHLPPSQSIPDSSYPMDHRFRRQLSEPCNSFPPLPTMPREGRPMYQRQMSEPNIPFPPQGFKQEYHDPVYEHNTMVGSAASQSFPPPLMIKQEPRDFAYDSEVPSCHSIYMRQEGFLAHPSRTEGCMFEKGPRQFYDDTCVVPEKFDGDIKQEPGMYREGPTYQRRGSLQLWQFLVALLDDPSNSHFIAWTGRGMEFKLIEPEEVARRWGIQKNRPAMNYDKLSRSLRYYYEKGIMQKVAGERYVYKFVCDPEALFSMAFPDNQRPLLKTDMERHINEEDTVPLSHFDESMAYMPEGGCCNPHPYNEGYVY
Chain of HSF1 (Q00613 whole entry): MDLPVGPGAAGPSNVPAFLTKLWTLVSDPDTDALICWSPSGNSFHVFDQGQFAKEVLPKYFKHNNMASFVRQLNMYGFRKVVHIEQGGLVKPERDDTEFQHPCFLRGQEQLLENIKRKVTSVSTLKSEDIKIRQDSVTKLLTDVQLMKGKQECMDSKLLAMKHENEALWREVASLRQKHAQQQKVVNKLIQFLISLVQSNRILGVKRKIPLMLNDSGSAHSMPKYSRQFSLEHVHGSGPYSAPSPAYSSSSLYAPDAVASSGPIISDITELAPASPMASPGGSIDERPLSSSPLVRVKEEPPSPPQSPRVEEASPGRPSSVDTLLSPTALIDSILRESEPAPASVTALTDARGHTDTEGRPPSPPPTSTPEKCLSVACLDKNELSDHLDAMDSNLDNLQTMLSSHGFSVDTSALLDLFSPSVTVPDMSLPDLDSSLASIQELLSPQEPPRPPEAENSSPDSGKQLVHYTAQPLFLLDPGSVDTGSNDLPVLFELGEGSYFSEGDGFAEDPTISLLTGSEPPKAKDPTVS

Which results are given for AATCGC?
binding signal (FEV): 1.08 fold enrichment (6-mer frequency, TF over GST control); binding signal (ETV5): 1.03 fold enrichment (6-mer frequency, TF over GST control); binding signal (HSF1): 1.3 fold enrichment (6-mer frequency, TF over GST control); binding signal (SPIC): 1.08 fold enrichment (6-mer frequency, TF over GST control); binding signal (ELF4): 1.14 fold enrichment (6-mer frequency, TF over GST control); binding signal (ELK4): 1.08 fold enrichment (6-mer frequency, TF over GST control); binding signal (ETV2): 1.04 fold enrichment (6-mer frequency, TF over GST control); binding signal (ELF3): 1.08 fold enrichment (6-mer frequency, TF over GST control); binding signal (CRX): 1.62 fold enrichment (6-mer frequency, TF over GST control); binding signal (ETV1): 1.15 fold enrichment (6-mer frequency, TF over GST control)
